These results are taken from PubChem BioAssay (Tox21).

Inconclusive results are not listed. Where a call stands in place of a potency, no number is given. Activity calls are given as the source filed them. The call rests on the fitted dose curve; in most records, active means well fitted cell-killing curve with a large enough effect in the repeat runs; inconclusive means weak or mixed curves, or effect the other way; inactive means flat fitted curve, though single readings scatter.

Test [1] can be described thus: cAMP Responsive Elements (CRE) small molecule antagonists, cell-based qHTS assay: qHTS cell viability counter screen (AID 2060913). Further: nearly all actives have a fitted effect of over 40% in size. A digest of the protocol:
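Cytotoxicity read in the same wells as the CRE-bla HEK293T antagonist assay: after 3 h compound with 0.25 uM NKH477 final and 2 h beta-lactamase substrate, CellTiter-Glo luminescence measured.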
(Quantitative high-throughput screening tests each substance at several concentrations.)

Test [2] is described as follows: cAMP Responsive Elements (CRE) small molecule agonists, cell-based qHTS assay: qHTS cell viability counter screen (AID 2060914). Further: nearly all actives have a fitted effect of over 50% in size. A digest of the protocol: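 CRE-bla HEK293T cells in 10% dialyzed FBS medium were exposed to compounds for 3 h at 37C after 18 h plating. CellTiter-Glo was then added in the same wells, and luminescence was read after 30 min at room temperature.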

`NNCCc1ccccc1`: the Potency result in test [1] and in test [2] was “inactive” throughout.

With `CCN(C=O)CC`, the Potency entry in test [1] and in test [2] was “inactive” throughout.

Take `Clc1sc(Cl)c(Cl)c1Cl`: the Potency entry in test [1] and in test [2] was “inactive” throughout.

On to `CN(C)CC/C=C1\c2ccccc2Sc2ccc(Cl)cc21`, for which the Potency entry in test [1] and in test [2] was “inactive” each time.

With `O=[N+]([O-])c1cccc(C(F)(F)F)c1`, the Potency entry in test [1] and in test [2] was “inactive” throughout.

In the case of `CCOC(=O)[C@H](C)O`, the Potency entry in test [1] and in test [2] was “inactive” each time.

Turning to `CCCCCc1ccco1`, the Potency result in test [1] and in test [2] was “inactive” in each case.

On to `O=C(O)CC(O)C(=O)O` (stereo unspecified), for which the Potency result in test [1] and in test [2] was “inactive” in each case.
